# Laboratory results published in PubChem BioAssay (Tox21).
# “And” between values parts separate entries of the source, which are not always exact repeats. Equal values may be shown once. Inconclusive results are not listed. A call without a number means that no potency is given here. The source holds several records for some structures; these can differ, active in one and inactive in another. The source made the active and inactive calls. Calls come from the whole dose curve; as a rule, active = well fitted inhibition curve with a large enough effect in the signal ratio in the repeat runs, with a control signal flat; inconclusive = weak or mixed curves, or effect the other way; inactive = flat fitted curve, though single readings scatter; the % refers to the signal ratio.
# Molecular target: D(2) dopamine receptor (Homo sapiens) (UniProt P14416)
# Experiment: Dopamine D2 receptor (DRD2) small molecule antagonists, cell-based qHTS assay (AID 1963595)
# Settings: HEK293-DRD2 cAMP HTRF antagonist mode; series mostly up to 92.4 µM; activity change, negative = inhibition: at the top concentration
# From the text: National Center for Advancing Translational Sciences [NCATS]
# Division of Preclinical Innovation [DPI]
# U.S. Environmental Protection Agency [EPA]
# National Institutes of Environmental Health Sciences [NIEHS]
# National Toxicology Program [NTP]
# U.S. Food and Drug Administration [FDA]
# DRD2 is the D2 subtype of the dopamine receptor, which is coupled to Gi subtype of G protein-coupled receptor. This G protein-coupled receptor inhibits adenylyl cyclase activity. The DRD2-HEK293 cell line stably expressing D2 dopamine receptor can be used for screening agonists and antagonists of interactions between D2 and its ligands. The Hek293-DRD2 cAMP assay is based on HTRF technology. It measures changes of cAMP accumulation in response to Gi coupled GPCR activation or inhibition.
# Tox21 Assay Protocol Summary:
# DRD2-Hek293 cells were dispensed at 600 cells/3uL/well in 1536-well white plates using a Multidrop Dispenser. After the assay plates were incubated at a 37 C/5% CO2 incubator for 24 h, 1 uL of Ro20-1724 at final concentration of 0.1 mM was transferred to the assay plate by a Flying Reagent Dispenser. Following Ro20-1724 addition, 23 nL of compound dissolved in DMSO, positive controls or DMSO only was added to the assay plates via Wako pintool station. The assay plates were incubated at room temperature for 10 min. Next, 1 uL of mixture of NKH477 (final concentration at 200 nM) and quinpirole (final concentration at 12 nM) was added into the plates. After the assay plates were incubated at room temperature for an additional 30 min, 2.5 ul/well of cAMP-d2 and 2.5 ul/well of anti-cAMP-cryptate were added respectively into the assay plates using a Flying Reagent Dispenser. The plates were incubated at room temperature for 1 h. The fluorescence intensity in the plates was measured at 340 nm excitation and 665 & 620 nm emission by an Envision plate reader.
# Potency is the fitted concentration of half-maximal effect.
# Chain of D(2) dopamine receptor (Homo sapiens) (P14416 whole entry, looked up): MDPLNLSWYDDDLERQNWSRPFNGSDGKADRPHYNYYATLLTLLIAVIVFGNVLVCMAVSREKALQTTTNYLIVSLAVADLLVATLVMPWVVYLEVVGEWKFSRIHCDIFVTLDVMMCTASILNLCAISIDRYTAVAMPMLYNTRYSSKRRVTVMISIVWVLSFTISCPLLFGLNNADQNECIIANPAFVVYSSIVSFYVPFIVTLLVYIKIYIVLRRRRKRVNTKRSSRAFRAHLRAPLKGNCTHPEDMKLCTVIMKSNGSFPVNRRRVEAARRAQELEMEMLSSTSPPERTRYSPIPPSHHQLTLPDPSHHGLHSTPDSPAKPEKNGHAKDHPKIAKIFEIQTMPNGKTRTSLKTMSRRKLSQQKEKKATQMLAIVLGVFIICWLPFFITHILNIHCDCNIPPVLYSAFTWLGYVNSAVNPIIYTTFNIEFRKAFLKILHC
SMILES,Potency,"activity change, negative = inhibition"
O=Cc1cccc(Oc2ccccc2)c1,inactive,–
N#CCCCCC#N,inactive,–
CN(C)CCC#N,inactive,–
O=[N+]([O-])c1cccc(O)c1,–,2.97% (inactive)
O=P(Oc1ccccc1)(Oc1ccccc1)Oc1ccccc1,–,15.9% (inactive)
O=c1oc2ccccc2c(O)c1C(CC(O)c1ccc(-c2ccc(Br)cc2)cc1)c1ccccc1 (stereo not given),inactive,–
N#CCCO,–,3.65% (inactive)
CCC[CH2][Sn]([Cl])([Cl])[CH2]CCC,inactive,–
CCCCCCCCCCCCCCCC[n+]1ccccc1,inactive and 60.3 µM (active),–
CCCCCCCCCCCCCCCC[N+](C)(C)C,–,0.751% [at 42.5 µM] (inactive)
CCOP(=S)(OCC)SCn1c(=O)oc2cc(Cl)ccc21,inactive,–
CN1C(=O)CCS(=O)(=O)C1c1ccc(Cl)cc1 (stereo not given),–,-3.48% (inactive)
N#Cc1cc([N+](=O)[O-])ccc1N,–,-0.224% (inactive)
CCCC[n+]1ccccc1C,inactive,–
CC(C)=CCN1CC[C@@]2(C)c3cc(O)ccc3C[C@@H]1[C@@H]2C,–,-1.78% (inactive)
CN(C)NC(=O)CCC(=O)O,inactive,–
COc1cc(N)c(Cl)cc1C(=O)NC1CN2CCC1CC2 (stereo not given),–,6.54% [at 42.5 µM] (inactive)
CC(C)c1ccc(OP(=O)(Oc2ccc(C(C)C)cc2)Oc2ccc(C(C)C)cc2)cc1,inactive,–
CN(CCCC(=O)c1cccnc1)N=O,–,3.23% (inactive)
O=C(O)C(F)(F)C(F)(F)C(F)(F)C(F)(F)C(F)(F)C(F)(F)C(F)(F)F,inactive,–

SMILES,Potency,"activity change, negative = inhibition"
[Cl-].[Cl-].[Cl-].[Fe+3],inactive,–
CCC(C)(C#N)N=NC(C)(C#N)CC (stereo not given),–,0.0347% (inactive)
COc1cccc(C=O)c1,–,5.04% (inactive)
Fc1cc(Br)ccc1CBr,–,-0.0556% [at 42.5 µM] (inactive)
CCCn1cc[n+](C)c1,inactive,–
CCC(C)(C)c1ccc(O)cc1,inactive,–
O=S(=O)(O)C(F)(F)C(F)(F)C(F)(F)C(F)(F)C(F)(F)C(F)(F)C(F)(F)C(F)(F)F,inactive,–
N#Cc1ccncc1,–,0.946% (inactive)
O=P(OCCCl)(OCCCl)OCCCl,inactive,–
CCOP(=O)(CN(CCO)CCO)OCC,–,1.26% (inactive)
CCOC(=O)C(O)(c1ccc(Cl)cc1)c1ccc(Cl)cc1,–,-20.9% (inactive)
CNc1cnn(-c2cccc(C(F)(F)F)c2)c(=O)c1Cl,inactive,–
CN1C(=O)CN=C(c2ccccc2)c2cc(Cl)ccc21,inactive,–
OCC(Cl)CCl (stereo not given),–,4.23% (inactive)
CCCC[n+]1cccc(C)c1,inactive,–
CCN(CC)C(=O)/C(Cl)=C(\C)OP(=O)(OC)OC,inactive,–
C[C@]1(O)CC[C@H]2[C@@H]3CCC4=CC(=O)CC[C@]4(C)[C@@]3(F)[C@@H](O)C[C@@]21C,–,-8.62% (inactive)
CCOCN(C(=O)CCl)c1c(C)cccc1CC,inactive,–
CC(C)CCCCCCOC(=O)c1ccccc1C(=O)OCCCCCCC(C)C,inactive,–
CCOC(=O)C1OC1(C)c1ccccc1 (stereo not given),inactive,–
